# Assay results from PubChem BioAssay (Tox21).
# Where “and” joins values, the source holds several entries; their conditions need not be identical. Equal entries are not always repeated. Results filed as inconclusive are left out. Where a call stands in place of a potency, no number is given. Where a structure was tested more than once in an assay, its records may differ in their call. Calls of active or inactive are those of the source. Unless noted, calls come from the whole dose curve; as a rule, active = well fitted curve in the direction sought with a large enough effect in the repeat runs; inconclusive = weak or mixed curves; inactive = no such curve, though single readings can be large; an effect the other way counts as inactive or inconclusive.
# What was measured:
# [1] = qHTS assay for small molecule agonists of the p53 signaling pathway (AID 651631; calls by dose curve; note: nearly all actives have a fitted effect of over 15% in size; note: potency is the fitted concentration of half-maximal effect)
# Procedure, shortened: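 Testing took place in human colorectal HCT-116 cells with stable p53RE-driven beta-lactamase. After 16 h of compound exposure at 37 °C, a FRET substrate was added and fluorescence recorded 2 h later.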
# [2] = qHTS assay for small molecules that induce genotoxicity in human embryonic kidney cells expressing luciferase-tagged ATAD5 (AID 651632); note: nearly all actives have a fitted effect of over 15% in size
# Procedure, shortened: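 Increased luciferase signal from ATAD5-tagged reporter cells indicates DNA-damage-driven ATAD5 induction. HEK293T cells are treated for 16 hr at 37C before detection with Amplite.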
# [3] = qHTS assay for small molecule agonists of the p53 signaling pathway - cell viability (AID 651633; calls by dose curve; note: series mostly up to about 83 µM; nearly all actives have a fitted effect of over 30% in size)
# Procedure, shortened: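 p53RE-bla cells were treated with compound for 16 hours at 37 C. Cytotoxicity was then measured as CellTiter-Glo luminescence after 30 min at room temperature.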
# [4] = qHTS assay for small molecules that induce genotoxicity in human embryonic kidney cells expressing luciferase-tagged ATAD5 - cell viability (AID 651634; calls by dose curve; note: nearly all actives have a fitted effect of over 25% in size; note: potency is the fitted concentration of half-maximal effect)
# Procedure, shortened: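 Cytotoxicity counterscreen in HEK293T cells bearing an ATAD5-luciferase reporter: live-cell protease activity measured by CellTiter-Fluor fluorescence after 15.5 hr compound exposure.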
# [5] = qHTS assay to test for compound auto fluorescence at 590 nm (red) in HepG2 cells (AID 720674)
# Procedure, shortened: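 Seeding: 2,000 HepG2 cells/well, MEM/10% FBS, overnight 37 C. Dosing: compound vs DMSO. Incubation: 1 hr, 37 C, 5% CO2. Read: fluorescence 540 ex/590 em, Rose Bengal sodium as red reference.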
# [6] = qHTS assay to test for compound auto fluorescence at 535 nm (green) in HepG2 cells (AID 720675)
# [7] = qHTS assay to test for compound auto fluorescence at 460 nm (blue) in HEK293 cells (AID 720678)
# Procedure, shortened: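 Auto fluorescence in the blue band was quantified as triamterene equivalency. HEK293 cells were seeded at 2,000/well, dosed after a 4-5 hr attachment, and kept overnight at 37C before the 405/460 nm reading.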
# [8] = qHTS assay to test for compound auto fluorescence at 590 nm (red) in HEK293 cells (AID 720679)
# Procedure, shortened: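 Autofluorescence equivalency to Rose Bengal sodium, 540/590nm, in HEK293 cells exposed overnight to 23 nL compound per well.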
# [9] = qHTS assay for small molecule disruptors of the mitochondrial membrane potential - cell viability (AID 720634; calls by dose curve; note: nearly all actives have a fitted effect of over 20% in size; note: potency is the fitted concentration of half-maximal effect)
# Procedure, shortened: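 After overnight attachment at 37 C, HepG2 cells received compound or DMSO vehicle for 1 hr. Viability is then taken from ATP-driven luminescence following a 30 min room-temperature CellTiter-Glo step.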
# [10] = qHTS assay for small molecule disruptors of the mitochondrial membrane potential (AID 720635); note: potency is the fitted concentration of half-maximal effect
# Procedure, shortened: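 HepG2 cells exposed to compound 1 hr at 37C, then Mito-MPS dye 30 min. Ratio read of aggregate (540/590 nm) versus monomer (490/535 nm) fluorescence.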
SMILES,Potency [1],outcome [2],Potency [3],Potency [4],outcome [5],outcome [6],outcome [7],outcome [8],Potency [9],Potency [10],"fluorescence, relative to Rose Bengal [5]","fluorescence, % of fluorescein control [6]","fluorescence, % of triamterene [7]","fluorescence, % of fluorescent control [8]"
COP(=O)(OC)O/C(C)=C/C(=O)N(C)C,inactive,inactive,inactive,inactive,inactive,inactive,inactive,inactive,,,,,,
CC(C)NCC(O)c1ccc([N+](=O)[O-])cc1 (stereo not drawn),inactive,inactive,inactive,inactive,inactive,inactive,inactive,inactive,inactive,,,,,
CCCCCCCC(=O)Cl,inactive,inactive,inactive,inactive,inactive,inactive,inactive,inactive,inactive,,,,,
CCCCCCCCBr,inactive,inactive,inactive,inactive,inactive,inactive,inactive,inactive,,,,,,
COC(=O)c1ccccc1CS(=O)(=O)NC(=O)Nc1nc(OC)cc(OC)n1,inactive,inactive,inactive,inactive,inactive,inactive,inactive,inactive,inactive,,,,,
Cc1cccc2sc3nncn3c12,inactive,inactive,inactive,inactive,inactive,inactive,,inactive,inactive,,,,,
N[C@@H]1C[C@H]1c1ccccc1,inactive,inactive,inactive,inactive,inactive,inactive,,inactive,inactive,,,,,
CON(C)C(=O)Nc1ccc(Br)cc1,inactive,inactive,inactive,inactive,inactive,inactive,,inactive,inactive,,,,,
N#CC(Br)(Br)C(N)=O,inactive,inactive,inactive,inactive,inactive,inactive,inactive,inactive,,,,,,
CC(C)N(Cc1ccccc1)C(=O)C(C)(C)C,inactive,inactive,inactive,inactive,inactive,inactive,inactive,inactive,inactive,,,,,
C[N+]1(C)CCCCC1,inactive,inactive,inactive,inactive,inactive,inactive,inactive,inactive,inactive,,,,,
Cn1c(CCCC(=O)O)nc2cc(N(CCCl)CCCl)ccc21,26.6 µM (active),inactive,inactive,inactive,inactive,inactive,inactive,inactive,inactive,,,,,
CC(C)c1ccc(O)cc1,inactive,inactive,inactive,inactive,inactive,inactive,inactive,inactive,inactive,,,,,
O=C(CCl)NCO,inactive,inactive,inactive,inactive,inactive,inactive,,inactive,inactive,,,,,
O=[N+]([O-])CCO,inactive,inactive,inactive,inactive,inactive,inactive,inactive,inactive,,,,,,
Oc1ccc2c3c1O[C@H]1[C@@H](O)C=C[C@H]4[C@@H](C2)NCC[C@@]341,inactive,inactive,inactive,inactive,inactive,inactive,inactive,inactive,,,,,,
CNC(=O)Oc1ccccc1C(C)C,inactive,inactive,inactive,inactive,inactive,inactive,,inactive,inactive,,,,,
COc1ccccc1OC,inactive,inactive,inactive,inactive,inactive,inactive,,inactive,inactive,,,,,
CCOC(=O)C(SP(=S)(OC)OC)c1ccccc1 (stereo not drawn),inactive,inactive,inactive,inactive,inactive,inactive,inactive,inactive,inactive,,,,,

SMILES,Potency [1],outcome [2],Potency [3],Potency [4],outcome [5],outcome [6],outcome [7],outcome [8],Potency [9],Potency [10],"fluorescence, relative to Rose Bengal [5]","fluorescence, % of fluorescein control [6]","fluorescence, % of triamterene [7]","fluorescence, % of fluorescent control [8]"
O=C(O)C(F)(F)C(F)(F)C(F)(F)C(F)(F)C(F)(F)C(F)(F)F,inactive,inactive,inactive,inactive,inactive,inactive,inactive,inactive,inactive,,,,,
CCC(=O)OC1(c2ccccc2)CCN(C)CC1,inactive,inactive,inactive,inactive,inactive,inactive,,inactive,inactive,,,,,
c1ccc2c(c1)CCNC2,inactive,inactive,inactive,inactive,inactive,inactive,inactive,inactive,inactive,,,,,
O=C(Cl)CCl,inactive,inactive,inactive,inactive,inactive,inactive,inactive,inactive,inactive,,,,,
CCCCCCC1CCOC1=O (stereo not drawn),inactive,inactive,inactive,inactive,inactive,inactive,,inactive,inactive,,,,,
C=CCCC#N,inactive,inactive,inactive,inactive,inactive,inactive,inactive,inactive,inactive,,,,,
CCc1cc(OC)c(C[C@H](C)N)cc1OC,inactive,inactive,inactive,inactive,inactive,inactive,inactive,inactive,inactive,,,,,
CNC(=O)O/N=C(/CSC)C(C)(C)C,inactive,inactive,inactive,inactive,inactive,inactive,,inactive,inactive,,,,,
CCNP(=S)(OC)O/C(C)=C/C(=O)OC(C)C (stereo not drawn),inactive,inactive,inactive,inactive,inactive,inactive,,inactive,,,,,,
CCOC(=O)N(C)N=O,inactive,inactive,,inactive,inactive,inactive,inactive,inactive,inactive,,,,,
O=C1CCCCC1Cl (stereo not drawn),inactive,,inactive,inactive,inactive,inactive,inactive,inactive,inactive,,,,,
CC1N=C(N)OC1c1ccccc1 (stereo not drawn),inactive,inactive,,inactive,inactive,inactive,inactive,inactive,inactive,inactive,,,,
[O-][Br+2]([O-])O,inactive,inactive,,,inactive,inactive,inactive,inactive,inactive,,,,,
CCOC(=O)NC(C)(C)Cc1ccc(Cl)cc1,inactive,inactive,,inactive,inactive,inactive,inactive,inactive,inactive,inactive,,,,
O=c1[nH]oc2c1CCNC2,inactive,inactive,,inactive,inactive,inactive,inactive,inactive,,,,,,
[P]#[In],inactive,inactive,,inactive,inactive,inactive,inactive,inactive,inactive,,,,,
Cn1c(N)nc2c3cccnc3ccc21,inactive,inactive,,inactive,inactive,inactive,,inactive,inactive,,,,,
CC(C)(O)C(Cl)(Cl)Cl,inactive,inactive,,inactive,inactive,inactive,inactive,inactive,inactive,inactive,,,,
CCCCCCC(=O)CCCCCC/C=C/C[C@@H](O)[C@H](O)[C@@](N)(CO)C(=O)O,inactive,inactive,,inactive,inactive,inactive,inactive,inactive,inactive,inactive,,,,

SMILES,Potency [1],outcome [2],Potency [3],Potency [4],outcome [5],outcome [6],outcome [7],outcome [8],Potency [9],Potency [10],"fluorescence, relative to Rose Bengal [5]","fluorescence, % of fluorescein control [6]","fluorescence, % of triamterene [7]","fluorescence, % of fluorescent control [8]"
CC1=C2[C@H]3OC(=O)[C@@H](C)[C@@H]3CC[C@@]2(C)C=CC1=O,inactive,inactive,,inactive,inactive,inactive,inactive,inactive,inactive,inactive,,,,
CN(C)C(=O)Oc1cc(OC(=O)N(C)C)cc(C(O)CNC(C)(C)C)c1 (stereo not drawn),inactive,inactive,,inactive,,,,,inactive,,0.42% [at 18.6 µM] (inactive),0.0476% [at 18.6 µM] (inactive),0.0042% [at 18.6 µM] (inactive),0.104% [at 18.6 µM] (inactive)
CCN(CC)CCOC(=O)C(O)(c1ccccc1)c1ccccc1,inactive,,inactive,inactive,inactive,inactive,inactive,inactive,inactive,inactive,,,,
C=CC=O,inactive,inactive,,inactive,inactive,inactive,inactive,inactive,,,,,,
CC(C)(C1CCC(O)CC1)C1CCC(O)CC1 (stereo not drawn),inactive,,inactive,inactive,inactive,inactive,inactive,inactive,inactive,7.7 µM (active),,,,
c1cncc([C@@H]2CCCCN2)c1,inactive,inactive,inactive,,inactive,inactive,inactive,inactive,inactive,,,,,
CCOC(=O)c1ncn2c1CN(C)C(=O)c1c(I)cccc1-2,inactive,inactive,,inactive,inactive,inactive,inactive,inactive,inactive,,,,,
C/C=C/CC#N,inactive,inactive,,inactive,inactive,inactive,inactive,inactive,inactive,,,,,
CC(=NC#N)N(C)Cc1ccc(Cl)nc1,inactive,inactive,,inactive,inactive,inactive,inactive,inactive,inactive,,,,,
COC1=CC(=O)O[C@@H](/C=C/c2ccccc2)C1,inactive,inactive,,inactive,inactive,inactive,inactive,inactive,inactive,inactive,,,,
COc1cc(CC(C)N)cc(OC)c1OC (stereo not drawn),inactive,inactive,,inactive,inactive,inactive,inactive,inactive,inactive,inactive,,,,
OCC(Cl)CCl (stereo not drawn),inactive,,inactive,inactive,inactive,inactive,,inactive,inactive,inactive,,,,
O=C1C2CC=CCC2C(=O)N1SC(Cl)(Cl)Cl (stereo not drawn),5.96 µM (active),inactive,inactive,,inactive,inactive,inactive,inactive,29.8 µM (active) and inactive and 60.1 µM (active),8.41 µM (active) and 43.1 µM (active) and 8.49 µM (active),,,,
C=CCc1cc(OC)c2c(c1)OCO2,inactive,,inactive,inactive,inactive,inactive,inactive,inactive,inactive,inactive,,,,
CCN(CCO)CCn1c(Cc2ccccc2)nc2c1c(=O)n(C)c(=O)n2C,inactive,inactive,,inactive,inactive,inactive,inactive,inactive,inactive,,,,,
C[C@H]1CCCC(=O)CCC/C=C/c2cc(O)cc(O)c2C(=O)O1,9.33 µM (active) and 22.4 µM (active),,inactive,20.9 µM (active),inactive,inactive,inactive,inactive,11.7 µM (active) and 20 µM (active),2.34 µM (active) and 4.47 µM (active),,,,
CCSC(=O)Cl,inactive,inactive,,inactive,inactive,inactive,inactive,inactive,inactive,inactive,,,,
C=CC(=O)OCCN(C)C,inactive,inactive,,inactive,inactive,inactive,inactive,inactive,inactive,inactive,,,,
CN1COCN(Cc2cnc(Cl)s2)/C1=N\[N+](=O)[O-],inactive,inactive,,inactive,inactive,inactive,inactive,inactive,inactive,,,,,
